Assay [1] concerns the target human Serotonin Transporter (SERT), SLC6A4 (gene 6532) (UniProt P31645). In words: NVS_TR_hSERT: NovaScreen (NVS) Transporter Assay for human Serotonin Transporter (SERT) (AID 2283372). The method, boiled down:
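Human platelet membrane preparation; displacement of radioligand from serotonin transporter measured after 1 h by filtration and scintillation counting. Single 25 uM duplicate screen, then concentration series for actives, with DMSO as negative baseline.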

The target in assay [2] is Peroxisome proliferator-activated receptor gamma (Homo sapiens) (UniProt P37231). In words: NVS_NR_hPPARg: NovaScreen (NVS) Nuclear Receptor Binding Assay for human Peroxisome Proliferator-activated Receptor gamma (PPARg) (AID 2283370). The method, boiled down: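 Chemicals were tested first in duplicate at 25 uM, then in concentration series if active. Binding to cell-free PPARg protein was measured by fluorescence polarization after 2 h, with loss of signal scored against DMSO.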

The target of assay [3] is guinea pig Sigma Receptor, Non-selective Binding, SIGMAR1 (gene 100135589) (UniProt Q60492). In words: NVS_OR_gSIGMA_NonSelective: NovaScreen (NVS) Nuclear Receptor Binding Assay for guinea pig Sigma Receptor, Non-selective Binding (AID 2283367). The method, boiled down: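 Guinea pig brain membrane sigma sites were labelled with a radioligand, and bound radioactivity was counted after filtration 1 h post-dose. Compounds were screened at 25 uM in duplicate, then retested as concentration series when active.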

Assay [4] has as its system guinea pig Dopamine Transporter (DAT), gene 100714898. In words: NVS_TR_gDAT: NovaScreen (NVS) Transporter Assay for guinea pig Dopamine Transporter (DAT) (AID 2283369).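 Note: active compounds lower bound radioligand signal relative to DMSO.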 The method, boiled down:
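Scintillation counts of filter-retained radioligand report binding to guinea pig striatal membranes after 2 h. Activity scored as signal loss relative to DMSO, first at 25 uM in duplicate, then in concentration series to 50 uM.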

Assay [5] relates to rat Norepinephrine Transporter (NET), gene 83511. In words: NVS_TR_rNET: NovaScreen (NVS) Transporter Assay for rat Norepinephrine Transporter (NET) (AID 2283373). The procedure, abridged: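 Competitive radioligand displacement at the rat NET using forebrain membrane preparations, 1 h incubation, filter-based scintillation readout. Primary testing in duplicate at a single 25 uM concentration; confirmed actives retested across concentrations.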

The target in assay [6] is rat Serotonin Transporter (SERT), Slc6a4 (gene 25553) (UniProt P31652). In words: NVS_TR_rSERT: NovaScreen (NVS) Transporter Assay for rat Serotonin Transporter (SERT) (AID 2283375). The method, boiled down:
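Filtration-based radiodetection quantified loss of specific radioligand binding in rat forebrain membranes after 1 hour of chemical exposure, relative to DMSO. Chemicals were first tested in duplicate at 25 uM.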

Assay [7] has as its target human Adenosine Transporter (Adot), SLC29A1 (gene 2030) (UniProt Q99808). In words: NVS_TR_hAdoT: NovaScreen (NVS) Transporter Assay for human Adenosine Transporter (Adot) (AID 2283368). The method, boiled down: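 Binding displacement on U937 extracted protein, read 1 h post-dose by filtration and scintillation counting. Primary duplicate test at 25 uM, then singleton concentration series with 50 uM top; DMSO baseline.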

The structures appear in SMILES notation. Records with an inconclusive call do not appear. Calls of active or inactive are those of the source. Rule for the calls: active = hit-call score of the fitted dose curve at least 0.9, where 1 is the maximum; inconclusive = response in the unintended direction; inactive = score below 0.9.

guinea pig Sigma Receptor, Non-selective Binding, SIGMAR1 (gene 100135589), sequence (Q60492 whole entry, looked up): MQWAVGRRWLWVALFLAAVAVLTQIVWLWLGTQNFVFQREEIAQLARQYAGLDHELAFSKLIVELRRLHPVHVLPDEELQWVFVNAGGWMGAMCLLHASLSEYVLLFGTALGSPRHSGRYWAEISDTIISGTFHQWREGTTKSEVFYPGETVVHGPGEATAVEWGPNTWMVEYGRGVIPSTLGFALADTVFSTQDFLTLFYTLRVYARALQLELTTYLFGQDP
Peroxisome proliferator-activated receptor gamma (Homo sapiens), sequence (P37231 whole entry, looked up): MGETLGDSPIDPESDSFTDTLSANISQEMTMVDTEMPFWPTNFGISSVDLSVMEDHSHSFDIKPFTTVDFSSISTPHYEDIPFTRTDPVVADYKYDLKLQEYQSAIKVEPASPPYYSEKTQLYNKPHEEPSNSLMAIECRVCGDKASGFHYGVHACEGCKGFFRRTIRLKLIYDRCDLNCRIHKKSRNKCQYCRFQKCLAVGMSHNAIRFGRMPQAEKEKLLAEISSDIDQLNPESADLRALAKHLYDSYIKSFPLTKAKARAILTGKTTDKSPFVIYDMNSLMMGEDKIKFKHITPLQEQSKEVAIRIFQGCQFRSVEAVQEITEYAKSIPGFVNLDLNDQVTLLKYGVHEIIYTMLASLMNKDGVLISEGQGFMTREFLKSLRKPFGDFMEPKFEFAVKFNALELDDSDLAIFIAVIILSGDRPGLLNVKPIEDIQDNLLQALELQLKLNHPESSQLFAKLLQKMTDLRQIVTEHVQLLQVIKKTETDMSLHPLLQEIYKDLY
rat Serotonin Transporter (SERT), Slc6a4 (gene 25553), sequence (P31652 whole entry, looked up): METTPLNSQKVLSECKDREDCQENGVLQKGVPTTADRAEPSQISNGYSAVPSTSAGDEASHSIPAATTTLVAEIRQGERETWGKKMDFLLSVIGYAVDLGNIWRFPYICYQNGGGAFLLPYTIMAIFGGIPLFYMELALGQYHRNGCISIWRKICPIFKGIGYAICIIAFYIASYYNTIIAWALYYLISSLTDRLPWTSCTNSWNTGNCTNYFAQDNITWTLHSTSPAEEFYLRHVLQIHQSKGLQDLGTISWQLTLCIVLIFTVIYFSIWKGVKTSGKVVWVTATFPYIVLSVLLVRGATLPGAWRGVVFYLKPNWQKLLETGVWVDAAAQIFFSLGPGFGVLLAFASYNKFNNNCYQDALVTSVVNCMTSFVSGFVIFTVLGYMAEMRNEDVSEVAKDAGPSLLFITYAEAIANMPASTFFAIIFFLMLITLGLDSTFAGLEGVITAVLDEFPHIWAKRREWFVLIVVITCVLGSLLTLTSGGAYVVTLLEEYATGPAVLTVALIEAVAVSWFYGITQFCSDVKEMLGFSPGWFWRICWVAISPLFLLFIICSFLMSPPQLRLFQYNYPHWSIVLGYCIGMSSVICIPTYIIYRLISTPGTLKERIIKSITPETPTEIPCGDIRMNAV
human Serotonin Transporter (SERT), SLC6A4 (gene 6532), sequence (P31645 whole entry, looked up): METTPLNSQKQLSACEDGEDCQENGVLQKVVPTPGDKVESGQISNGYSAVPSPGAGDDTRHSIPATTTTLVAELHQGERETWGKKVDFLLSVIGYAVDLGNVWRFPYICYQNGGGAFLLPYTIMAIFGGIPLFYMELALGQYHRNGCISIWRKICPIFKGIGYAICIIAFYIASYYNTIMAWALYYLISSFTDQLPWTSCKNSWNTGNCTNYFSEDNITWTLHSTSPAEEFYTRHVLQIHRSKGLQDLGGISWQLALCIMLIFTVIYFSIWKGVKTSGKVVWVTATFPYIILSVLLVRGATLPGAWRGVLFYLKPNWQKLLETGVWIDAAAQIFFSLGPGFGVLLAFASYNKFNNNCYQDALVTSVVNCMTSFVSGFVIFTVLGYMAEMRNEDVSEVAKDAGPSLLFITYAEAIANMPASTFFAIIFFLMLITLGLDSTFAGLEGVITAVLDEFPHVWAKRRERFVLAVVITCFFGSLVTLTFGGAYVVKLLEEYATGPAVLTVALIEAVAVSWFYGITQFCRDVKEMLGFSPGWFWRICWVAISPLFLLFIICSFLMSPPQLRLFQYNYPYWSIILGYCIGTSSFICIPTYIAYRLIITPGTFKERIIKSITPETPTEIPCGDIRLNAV
human Adenosine Transporter (Adot), SLC29A1 (gene 2030), sequence (Q99808 whole entry, looked up): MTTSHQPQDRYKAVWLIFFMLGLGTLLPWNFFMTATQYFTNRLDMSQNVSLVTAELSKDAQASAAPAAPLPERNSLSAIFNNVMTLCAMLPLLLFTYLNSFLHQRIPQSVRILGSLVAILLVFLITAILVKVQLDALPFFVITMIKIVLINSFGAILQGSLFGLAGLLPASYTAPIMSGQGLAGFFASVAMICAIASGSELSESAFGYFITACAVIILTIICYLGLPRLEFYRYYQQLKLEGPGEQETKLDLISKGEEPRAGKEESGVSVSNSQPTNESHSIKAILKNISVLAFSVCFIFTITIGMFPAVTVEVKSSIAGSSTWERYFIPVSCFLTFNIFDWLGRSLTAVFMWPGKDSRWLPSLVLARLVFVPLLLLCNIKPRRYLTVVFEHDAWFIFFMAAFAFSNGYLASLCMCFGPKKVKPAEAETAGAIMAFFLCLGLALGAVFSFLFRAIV

A word on the AC50: it is the concentration giving half of the maximal activity seen. With `COc1ccc(OC(F)(F)F)cc1CN[C@H]1CCCN[C@H]1c1ccccc1`, the AC50 in assay [1] is 12.5 µM (active). On to `Oc1ccc(O)cc1`, for which the compound was classed as inactive in assay [2]. For the compound `O=C(O)CC(O)(CC(=O)O)C(=O)O`, the outcome in assay [2] was inactive. As for `Oc1ccccc1O`, the AC50 in assay [2] is 0.00229 µM (active). In the case of `NC1CCCCC1`, in assay [2], the compound was classed as inactive.

As to `CN(C)CCCN1c2ccccc2Sc2ccc(Cl)cc21`, the AC50 was 2.11 µM (active) in assay [3], 8.84 µM (active) in assay [4], 0.0781 µM (active) in assay [5] and 2.55 µM (active) in assay [6]. Consider `C=CCc1ccc(OC)c(OC)c1`, for which the compound was called inactive in assay [2]. On the same count and under the same terms, then `CCOCCOCCO`, with “inactive”; and `O=C1O[C@H]([C@H](O)CO)C(O)=C1O`, with “inactive”. For `CC(C)NCC(O)c1ccc(O)c(O)c1` (stereo unspecified), the AC50 in assay [2] was 9.71 µM (active). Still for that read-out and setting: as for `CC(N)=O`, the figure is 4.98 µM (active).

Turning to `CO[C@@H]1COCC[C@@H]1N[C@@H]1CC[C@@](C(=O)N2CCc3ncc(C(F)(F)F)cc3C2)(C(C)C)C1`, the AC50 in assay [3] is 1.94 µM (active); in assay [2], 15.8 µM (active). Regarding `CC(C)(O)c1ccc(CNC(=O)c2cccnc2Oc2ccc(F)cc2)cc1`, in assay [7], the AC50 was 34.7 µM (active). Regarding `NC(=Nc1ccccc1)Nc1ccccc1`, the AC50 in assay [3] was 0.646 µM (active). Besides, in assay [5], the result was inactive. As for `COC(=O)[C@H]1[C@H]2C[C@@H]3c4[nH]c5cc(OC)ccc5c4CCN3C[C@H]2C[C@@H](OC(=O)c2cc(OC)c(OC)c(OC)c2)[C@@H]1OC`, the AC50 in assay [7] was 6.6 µM (active). On to `Cc1cc(SC2=C(O)C[C@@](CCc3ccc(N)cc3)(C(C)C)OC2=O)c(C(C)(C)C)cc1CO`, for which the outcome in assay [3], in assay [4] and in assay [6] was inactive. `Cn1cnc2c1c(=O)[nH]c(=O)n2C`: the result in assay [3] and in assay [2] was inactive. Also, the AC50 in assay [4] was 10.5 µM (active); in assay [6], 2.36 µM (active).

Turning to `CCCCCCC(CCCCCCCCCCC(=O)OCC(COC(C)=O)OC(C)=O)OC(C)=O` (stereo unspecified), the compound was classed as inactive in assay [2]. For the compound `O=C(N[C@@H](c1ccccc1)[C@@H]1CCCCN1)c1cccc(C(F)(F)F)c1Cl`, the AC50 was 25 µM (active) in assay [4], 9.57 µM (active) in assay [1] and 7.98 µM (active) in assay [6].

On to `CC(COCC(C)OC(=O)c1ccccc1)OC(=O)c1ccccc1` (stereo unspecified), for which the result in assay [4] was inactive. Take `O=C(NS(=O)(=O)/C=C/c1cccs1)c1ccc(F)cc1Br`: in assay [2], the AC50 is 40.7 µM (active). On the same count and under the same terms, then `CCCCC(CC)CO` (stereo unspecified), with 0.00905 µM (active).

Turning to `C/C=C/C=C/C(=O)O`, the compound was classed as inactive in assay [2] and in assay [1]. As for `OCC(O)CO`, the AC50 in assay [2] was 0.00229 µM (active).

Consider `CCC(C)N(C)C(=O)c1cc2ccccc2c(-c2ccccc2Cl)n1` (stereo unspecified), for which the AC50 in assay [3] is 6.44 µM (active); in assay [2] it was 5.15 µM (active). As for `CN(C)C(=O)NC1(c2ccccc2)CCN(CCC[C@]2(c3ccc(Cl)c(Cl)c3)CCCN(C(=O)c3ccccc3)C2)CC1`, the AC50 in assay [4] is 0.596 µM (active); in assay [5], 3.55 µM (active).

The values are drawn from PubChem BioAssay (EPA / NIEHS).
